The source of these data is PubChem BioAssay AID758 (NMMLSC, 2007).

The campaign covered roughly 190,000 compounds. About 110 (0.058%) were called active. Inconclusive results (about 2%) are left out. This is one part of a sample in which actives are shown more often than they occur. Unmarked numbers belong to inactive results.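 The calls were made as follows: active = fluorescent GTP binding to Rab7 beads changed by at least 20 points from the 100% baseline, either direction, mostly lower; inconclusive = compound itself probably fluorescent, or too few beads counted; inactive = the rest.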

In the experiment the test system is Rab7 GTPase wild type (dog), Bodipy-FL-GTP binding. The experiment is described as follows: modulators of GTP binding to Rab7, primary screen, biochemical, wildtype, multiplex bead flow cytometry (AID 758).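 Also: median green fluorescence of bound Bodipy-FL-GTP per Rab7 bead population.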 The conditions noted are these: GST-Rab7 beads, fluorescent GTP binding, at 10 µM, actives lie on both sides, untreated = 100%, excess cold GTP = 0%. In general terms: In flow cytometry, cells or beads pass a laser one at a time.
`NNC(=O)C1CC(O)CN1S(=O)(=O)c1ccc(Cl)cc1` (stereo unspecified): the GTP binding activity (percent of control) was 96%. For the compound `CC(=O)c1cccc(NC(=O)[C@@H](NC(N)=O)C(C)C)c1`, the GTP binding activity (percent of control) was 96%. `Cc1ccccc1OCCC(=O)OCC(=O)NC(C)c1ccccc1` (stereo unspecified): the GTP binding activity (percent of control) was 95%. Regarding `Cc1cccc(N2CCN(c3ccc(C(N)=O)cc3[N+](=O)[O-])CC2)c1C`, the GTP binding activity (percent of control) is 95%. Then `CC(OC(=O)CCc1nc(=O)c2ccccc2n1C)C(=O)NCc1ccc2c(c1)OCO2` (stereo unspecified), with 97%; and `COc1cc(OC)cc(-c2nnc(SCC(=O)Nc3ccc(C(=O)O)cc3)s2)c1`, with 93%; and `CCCNS(=O)(=O)c1ccc(CCC(=O)N2CCCC2)cc1`, with 104%. As for `COc1ccc(-c2nc(CN3CCN(c4ncccn4)CC3)c(C)o2)cc1C`, the figure is 95%; as for `CCn1c(SCc2ccccc2)nc2c(c1=O)SCC2`, 94%. Then `O=[N+]([O-])c1ccc2[nH]c3c(c2c1)CCCC3O` (stereo unspecified), with 103%; and `OCCC1CN(Cc2cnc(-c3ccccc3)s2)CCN1CCc1ccccc1` (stereo unspecified), with 106%; and `CCN(CC)CCNS(=O)(=O)c1ccc(/C=C/C(=O)O)cc1`, with 98%. Consider `Cc1ccc(C)c(Cn2nnc3c(=O)[nH]c(C(=O)Nc4ccc(F)cc4)nc32)c1`, for which the GTP binding activity (percent of control) is 102%. With `CCc1c(SCCC(=O)O)nc2ccccc2c1C`, the GTP binding activity (percent of control) was 99%. As for `CCOC(=O)/C(C#N)=C/c1cn(CCC(=O)O)nc1-c1ccc(Br)cc1`, the figure is 102%. For the compound `COc1ccc2cc(CCl)c(Cl)nc2c1`, the GTP binding activity (percent of control) is 91%. As for `O=C(NNC(=O)C1C2CCC(C2)C1C(=O)O)c1ccc(Cl)cc1` (stereo unspecified), the figure is 103%. With `Cc1cc([N+](=O)[O-])ccc1NC(=O)c1ccc(NC(=O)C(C)C)cc1`, the GTP binding activity (percent of control) was 98%.

Consider `COC(=O)c1ccc(CN2CCC(CO)(Cc3ccc(OC)cc3)CC2)cc1`, for which the GTP binding activity (percent of control) is 103%.

For the compound `CSc1ncccc1C(=O)NC1CCCCCC1`, the GTP binding activity (percent of control) is 100%. Then `CNc1nc2c(C)cccn2c(=O)c1C=Nc1ccc(OC)cc1`, with 90%. On to `O=[N+]([O-])/C(N=Nc1ccccc1)=N\Nc1ccccc1`, for which the GTP binding activity (percent of control) is 101%. Then `O=C(Nc1ccccc1F)c1ccccc1-c1ccccc1`, with 74% (active); and `Cc1ccccc1NC(=O)c1nn(-c2ccc(F)c(F)c2)ccc1=O`, with 95%.

`COC(=O)c1ccc(NCC(=O)N2CCCCCC2)cc1`: the GTP binding activity (percent of control) is 106%.

On to `Cc1ccc(-c2cc(C(F)(F)F)n3ncc(C(=O)N4CCCCC4c4cccnc4)c3n2)cc1` (stereo unspecified), for which the GTP binding activity (percent of control) is 97%. As for `NS(=O)(=O)c1ccc(NC(=S)Nc2ccc(Br)c(Cl)c2)cc1`, the figure is 103%; as for `COc1ccc(NS(=O)(=O)c2cc(NC(=O)CC(=O)c3ccc([N+](=O)[O-])cc3)ccc2C)cc1`, 106%. As for `O=C(COC(=O)c1ccccn1)Nc1cccc2ccccc12`, the figure is 108%; as for `c1ccc2c(c1)OCCOCCOCCO2`, 99%; as for `S=C(NCCc1ccccc1)N1CCn2cccc2C1c1ccncc1` (stereo unspecified), 91%. On to `COCCCNc1nc2c(-c3cccc(C(F)(F)F)c3)nnn2c2ccccc12`, for which the GTP binding activity (percent of control) is 105%. As for `Fc1cc(Br)ccc1NC(=S)Nc1cccnc1`, the figure is 104%; as for `O=C(Nc1ccccc1F)c1ccccc1-c1ccc(C(F)(F)F)cc1`, 103%. As for `COc1ccc2c(c1)CCC/C2=N\OC(=O)c1ccccc1F`, the figure is 105%.

As for `C/C(=N\Nc1nc(N2CCOCC2)nc(N2CCOCC2)n1)c1ccc([N+](=O)[O-])cc1`, the GTP binding activity (percent of control) is 96%. For `COc1ccc(-c2[nH]ncc2CN(C)Cc2cccnc2)c(F)c1`, the GTP binding activity (percent of control) is 96%.

Turning to `CN(CC(=O)Nc1ccccc1F)CC(=O)Nc1ccccc1Br`, the GTP binding activity (percent of control) is 105%. In the case of `CCN(CC)C(=O)N(CC)Cc1ccccc1`, the GTP binding activity (percent of control) was 96%. As for `Cc1ccc(CSc2nc3[nH]ncc3c(=O)[nH]2)cc1`, the figure is 93%; as for `C[C@H](NC(=O)c1ccccc1Cl)C(=O)OCCOc1cccc(Cl)c1`, 94%. Then `O=C(CS(=O)(=O)c1ccccc1)Nc1ccc(S(=O)(=O)Nc2ccccn2)cc1`, with 107%; and `COC(=O)c1c(NC(C)=O)sc(C(=O)Nc2ccccc2OC)c1C`, with 106%. As for `COc1ccc(CNC(=O)COC(=O)/C=C/c2ccc(S(=O)(=O)N3CCOCC3)cc2)cc1`, the figure is 100%; as for `CCCN(CCC)CCCNC(=O)CNC(=O)c1nn(-c2ccc(OC)cc2)c(=O)c2ccccc12`, 95%; as for `Cc1ccc(NC(=O)Cn2c(=O)n(CCC(=O)NC3CCN(Cc4ccccc4)CC3)c(=O)c3ccccc32)cc1`, 102%. On to `CC(C)N1CCC(N2CCN(Cc3cccnc3)CC2CCO)CC1` (stereo unspecified), for which the GTP binding activity (percent of control) is 104%.

Take `Oc1ccc(-c2nncn2-c2ccccc2)cc1`: the GTP binding activity (percent of control) is 99%. As for `CN(C)c1ccc(C2Nc3ccccc3C(=O)N2NS(=O)(=O)c2ccccc2)cc1` (stereo unspecified), the figure is 95%; as for `COc1c(F)c(F)c(C(=O)O)c(Nc2ccccc2C)c1F`, 96%; as for `Cc1ccccc1NS(=O)(=O)CCCCC(Cl)(Cl)Cl`, 96%. For `CCOC(=O)CCCNC(=O)COC(=O)/C=C/c1ccc2c(c1)OCO2`, the GTP binding activity (percent of control) was 90%.

For `O=C(CC1C(=O)NCCN1Cc1ccc(-c2ccccc2)cc1)NCc1ccncc1` (stereo unspecified), the GTP binding activity (percent of control) was 96%. Turning to `CCN(CC)S(=O)(=O)c1ccc(OC(C)C)c(N)c1`, the GTP binding activity (percent of control) is 107%. As for `CC(C)CNC(=O)C(=O)NCc1ccccc1`, the figure is 93%; as for `CC(C)(C)c1cnnn1-c1ccc([N+](=O)[O-])cc1`, 94%; as for `CC(=O)NC(=S)NNC(=O)c1ccc(Br)cc1`, 108%. Regarding `CSc1nsc(SC)c1NC(=O)OC1CCCCC1`, the GTP binding activity (percent of control) is 20% (active).

Consider `COc1ccccc1-c1nc(SC)n[nH]1`, for which the GTP binding activity (percent of control) was 97%. On to `O=C(NCc1ccncc1)NC12CC3CC(CC(C3)C1)C2`, for which the GTP binding activity (percent of control) is 104%. Then `O=C(N/N=C/c1ccc(OCC2COCCO2)cc1)c1ccc(Br)cc1` (stereo unspecified), with 108%; and `Cc1cccc(/C(N)=N/OC(=O)c2ccccc2Cl)c1`, with 95%; and `NC(=O)c1ccccc1NC(=O)c1ccccc1F`, with 99%.

Take `CC(=O)Nc1ccc(Nc2nc3c(S(=O)(=O)c4ccc(C)c(C)c4)nnn3c3ccccc23)cc1`: the GTP binding activity (percent of control) was 97%. Regarding `CCOC(=O)CNC(=O)CSc1ccc2nnc(-c3cccnc3)n2n1`, the GTP binding activity (percent of control) was 96%. On to `CC1(C)CC(N(Cc2ccccc2)C(=O)Cc2ccccc2)CCO1` (stereo unspecified), for which the GTP binding activity (percent of control) was 101%. Then `Cc1cccc(C(=O)OCC(=O)NCC(C)C)c1O`, with 96%; and `CC1(C)C2CCC1(C)C(OC(=O)c1ccc(O)cc1)C2` (stereo unspecified), with 97%; and `O=C(Nc1cccnc1)c1cccc(S(=O)(=O)N2CCCC2)c1`, with 94%.

In the case of `C/C(CCc1ccccc1)=N\NC(=O)c1ccc(CN2CCOCC2)cc1`, the GTP binding activity (percent of control) was 103%.

For `OCCNCc1cccc(OCc2ccccc2Cl)c1`, the GTP binding activity (percent of control) was 97%. As for `CCN(CC(=O)Nc1ccc(Cl)c(S(=O)(=O)N(C)C)c1)Cc1nc2ccccc2c(=O)[nH]1`, the GTP binding activity (percent of control) is 105%.

On to `C/C(CC(=O)N1CCN(C=O)CC1)=N\NC(=O)c1ccc(Br)cc1`, for which the GTP binding activity (percent of control) is 102%.

Take `O=C(C1CCCO1)N(c1ccc(F)cc1)C1C=CS(=O)(=O)C1` (stereo unspecified): the GTP binding activity (percent of control) is 103%. On to `O=C(NNC1=C(C(=O)C(F)(F)F)CCC1)c1ccncc1`, for which the GTP binding activity (percent of control) was 106%. Consider `CCOc1cc(/C=C2/C(=N)N3OC(C)=CC3=NC2=O)ccc1OC`, for which the GTP binding activity (percent of control) was 93%.

`O=C(CCNC(=O)c1ccc([N+](=O)[O-])cc1)Nc1ccccc1N1CCOCC1`: the GTP binding activity (percent of control) was 96%. `C/C(CC(=O)Nc1cccc(C(F)(F)F)c1)=N\NC(=O)C(=O)NCC(C)C`: the GTP binding activity (percent of control) was 96%. Then `O=C(c1snnc1-c1ccccc1)N1CCOCC1`, with 100%; and `N#Cc1c(-c2ccc(F)cc2)nc(-c2ccccc2)[nH]c1=O`, with 93%; and `CCC(C)NC(=O)c1nn(C)c(=O)c2ccccc12` (stereo unspecified), with 103%. Then `Cc1ccc(Nc2c(F)c(F)c(F)c(F)c2C(=O)O)c(C)c1`, with 121% [activator] (active); and `CC(=O)c1cc(C#N)c(SCC(=O)Nc2nccs2)nc1C`, with 96%; and `CC(C)(C)C(=O)NCCCNc1ccc([N+](=O)[O-])cc1`, with 94%. As for `CCOC(=O)c1ccc(N2C(=O)CC(N3CCN(C(=O)c4ccccc4)CC3)C2=O)cc1` (stereo unspecified), the GTP binding activity (percent of control) is 97%. As for `COc1cc(NC(=O)COc2ccccc2Cl)ccc1NC(=O)C(C)C`, the GTP binding activity (percent of control) is 98%.

For the compound `CSc1ccc(CN2C(=O)NC3(CCCCCC3)C2=O)cc1`, the GTP binding activity (percent of control) is 97%.

Take `O=C(O/N=C(/c1ccccc1)c1ccncc1)c1ccccc1[N+](=O)[O-]`: the GTP binding activity (percent of control) was 95%. As for `C=CCN(Cc1nc(-c2cc(OC)c3c(c2)OCO3)oc1C)C1CCS(=O)(=O)C1` (stereo unspecified), the figure is 92%. Turning to `COC(=O)CCC(=O)N1CCCC(CO)(Cc2ccccc2)C1` (stereo unspecified), the GTP binding activity (percent of control) is 98%.

With `CC1CCN(S(=O)(=O)c2ccc(S(=O)(=O)NCc3cccnc3)cc2)CC1`, the GTP binding activity (percent of control) is 98%.

As to `Cc1nc2sc3c(c2c(=O)n1NC(=O)CCl)CCCC3`, the GTP binding activity (percent of control) was 90%. Then `Cc1ccc(CN2CCN(Cc3ccccc3-c3ccco3)CC2CCO)o1` (stereo unspecified), with 104%; and `CN1CCN(CCC(=O)N/N=C/C=C2\N(C)c3ccccc3C2(C)C)CC1`, with 98%; and `S=C(Nc1ccc2c(c1)OCO2)N1CCCC1`, with 104%. As for `Clc1cccc(-c2nc(NCC3CCCO3)c3ccccc3n2)c1` (stereo unspecified), the figure is 96%.
